We go through 40 compounds from PubChem BioAssay (NCI).

About 79,000 compounds went through this panel and 15% of them were active in at least one assay; those are over-represented in the sample as a whole. A number with no mark means an inactive call. Activity calls are given as the source filed them. Rule as the data show it: active = growth inhibition above about 70%; inactive = the rest. Where a SMILES comes first, the peptide text is derived from it. The star is where a group is joined. Fmoc = O=C(OCC1c2ccccc2-c2ccccc21)*; OBn = c1ccc(CO*)cc1; tBu = CC(C)(C)*

The first test can be described thus: NCI Yeast Anticancer Drug Screen. Data for the bub3 strain (AID 167). The conditions noted are these: S. cerevisiae bub3 mutant strain, at 50.0 µM, hits give high values. Summed up: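 Compounds were applied to a genetically altered yeast strain carrying a cell-cycle control defect. Growth inhibition was scored against vehicle-treated controls.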
`COc1ccc(C2C(C)C(=O)C(C)C(c3ccc(OC)cc3)N2N=O)cc1` (stereo not given): the growth inhibition is 26.6%.
Same read-out and setting: the result for `CCOC(=O)CCCCCC(C(=O)OCC)c1nc2ccccc2[nH]c1=O` (stereo not given) reads 11.1%; that for `COc1cc2c(cc1O)C1Cc3cc(O)c(OC)cc3C(C2)N1C` (stereo not given), -25.6%.
Same read-out and setting: the result for `N#C/C(=C\c1ccccc1Br)C(=O)c1ccccc1` reads -12.8%.
On to `OC1C2CC3C(C2)C13` (stereo not given), for which the growth inhibition was -18.4%.
Still for that read-out and setting: the result for `NC1=NS(=O)(=O)Nc2nc(-c3ccc([N+](=O)[O-])o3)[nH]c21` reads -2.7%.
Same read-out and setting: the result for `CC(=O)OC1(C#N)CCCCC1` reads 4.8%; that for `Clc1cccc(C=NC23CC4CC(CC(C4)C2)C3)c1Cl`, -22.6%; that for `NC(N)=Nc1nc2ccc(Cl)cc2[nH]1`, -11.9%.
Regarding `O=C1c2cc(Cl)ccc2NC(O)c2cccn21` (stereo not given), the growth inhibition is -11.4%.
The same measure, in the same setting: the result for `CCCCCCCCCCCCCCCC(=O)OCC1OC(OC(=O)CCCCCCCCCCCCCCC)C(OC(=O)CCCCCCCCCCCCCCC)C(OC(=O)CCCCCCCCCCCCCCC)C1OC(=O)CCCCCCCCCCCCCCC` (stereo not given) reads -24.7%.
In the case of `CN(C)C(=S)/N=c1\ss/c(=N\C(=S)N(C)C)n1-c1ccc2c(c1)OCO2`, the growth inhibition is -16.9%.
Still for that read-out and setting: the result for `O=C1C=C(Nc2ccc(Cl)cc2C(=O)c2ccccc2)c2ccccc2C1=O` reads -6.55%; that for `CC[n+]1c(/C=C\N(C(C)=O)c2ccccc2)oc2ccccc21`, 6.2%.
With `CCN(CC)C(=O)CS(=O)(=O)c1ccc(N)cc1`, the growth inhibition is 7.35%.
Still for that read-out and setting: the result for `CCC1(COC(NC(=O)c2ccccc2)(C(F)(F)F)C(F)(F)F)COC1` reads -24.2%.
As to `NC(=O)CCC(NS(=O)(=O)c1ccc(NC(=O)c2ccccc2)cc1)C(=O)O` (stereo not given), the growth inhibition is -5.7%.
Same read-out and setting: the result for `COc1ccc(NC(=O)C2C(=O)N(c3ccc(OC)cc3)C(=O)/C2=N\N)cc1` (stereo not given) reads 19.4%; that for `CC(C)NC(=O)c1ccc(CBr)cc1`, 10.4%; that for `O=C1CCC(=O)N1c1ccc([I+]c2ccc(N3C(=O)CCC3=O)cc2)cc1`, -0.8%.
For the compound `CC1(C)OC2COC(CN(N=O)C(N)=O)C2O1` (stereo not given), the growth inhibition was -17.4%.
On the same count and under the same terms, the result for `N#CCCN(C1=NN(C(=O)CC(=O)Nc2cccc(Cl)c2)C(c2ccccc2)C1)c1ccccc1Cl` (stereo not given) reads -14.9%; that for `CC(c1ccccc1)C(C)(C#N)c1ccccc1` (stereo not given), 10.5%.
The same measure, in the same setting: the result for `CCOc1cc2c(cc1O)CC[C@@H]1[C@@H]2CC[C@]2(C)C(N)CC[C@@H]12` (stereo not given in full) reads -20.1%; that for `CCCCCCC(C(=O)OCC)(C(=O)OCC)c1ccccc1`, 37.9%; that for `O=S(=O)(c1ccc(I)cc1)c1ccc(I)cc1`, 5.35%.
Still for that read-out and setting: the result for `c1ccc(Cc2[nH]nc(-c3n[nH]c(Cc4ccccc4)c3-c3ccccc3)c2-c2ccccc2)cc1` reads -20.6%.
As to `FC1C2=C(SC1(F)F)C1CCC2C1` (stereo not given), the growth inhibition is -4.05%.
The same measure, in the same setting: the result for `CCCCCCP(=O)(CCCC)CCCC` reads -12%; that for `CNC(=O)Nc1[nH]c(=O)ncc1Cl`, 16.2%.
Regarding `Cc1cc(=O)c2c3c(ccc2[nH]1)Oc1ccccc1O3`, the growth inhibition is 7.1%.
Same read-out and setting: the result for `COC(=O)c1cc(C(C)O)nc2ccccc12` (stereo not given) reads 27%.
Turning to `CC(OC(C)(C)C)C(NC(=O)OCC1c2ccccc2-c2ccccc21)C(=O)NC(Cc1ccccc1)C(=O)OCc1ccccc1` (stereo not given) (Fmoc-Thr(tBu)-Phe-OBn; configuration not given here), the growth inhibition is -18.6%.
Still for that read-out and setting: the result for `CCOC(=O)c1cnc(=S)n(CCC(C)C)c1N` reads 2.9%.
The same measure, in the same setting: the result for `CC(=O)Nc1ccc(N=Nc2c(C)nn(C(=N)N)c2C)cc1` reads -4.2%; that for `O=C1NC(c2ccco2)N2C(=O)NC(c3ccco3)N12` (stereo not given), 18.6%.
With `COc1cc(-c2c3c(cc4c2OCO4)CC(O)C(C(=O)O)C3)cc(OC)c1OC` (stereo not given), the growth inhibition is 1.75%.
Still for that read-out and setting: the result for `OC(CBr)(c1ccccc1)c1ccccc1` reads 7%; that for `CC(C)C1N=C(N)N=C(N)N1c1ccc(Cl)c(Cl)c1` (stereo not given), 5.25%.
As to `CC(=O)/C(=C\I)c1ccccc1`, the growth inhibition is 89.5% (active).

A short description of a further test: NCI Yeast Anticancer Drug Screen. Data for the mlh1 rad18 strain (AID 175). Particulars: S. cerevisiae mlh1 rad18 strain growth inhibition; at 50.0 µM; hits give high values. In short, it runs like this:
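Cells of a genetically altered yeast strain, deficient in DNA damage repair, were treated with compound. Their growth was then compared with that of vehicle-treated cultures to give inhibition.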
For the compound `COc1ccc(C2C(C)C(=O)C(C)C(c3ccc(OC)cc3)N2N=O)cc1` (stereo not given), the growth inhibition was 32.8%.
Same read-out and setting: the result for `CCOC(=O)CCCCCC(C(=O)OCC)c1nc2ccccc2[nH]c1=O` (stereo not given) reads 8.55%.
As to `COc1cc2c(cc1O)C1Cc3cc(O)c(OC)cc3C(C2)N1C` (stereo not given), the growth inhibition was -22.1%.
Same read-out and setting: the result for `N#C/C(=C\c1ccccc1Br)C(=O)c1ccccc1` reads -14.3%; that for `OC1C2CC3C(C2)C13` (stereo not given), -25.8%; that for `NC1=NS(=O)(=O)Nc2nc(-c3ccc([N+](=O)[O-])o3)[nH]c21`, 50.5%.
On the same count and under the same terms, the result for `CC(=O)OC1(C#N)CCCCC1` reads 14.4%; that for `Clc1cccc(C=NC23CC4CC(CC(C4)C2)C3)c1Cl`, -10.2%.
On the same count and under the same terms, the result for `NC(N)=Nc1nc2ccc(Cl)cc2[nH]1` reads 11%.
Turning to `O=C1c2cc(Cl)ccc2NC(O)c2cccn21` (stereo not given), the growth inhibition was -0.55%.
The same measure, in the same setting: the result for `CCCCCCCCCCCCCCCC(=O)OCC1OC(OC(=O)CCCCCCCCCCCCCCC)C(OC(=O)CCCCCCCCCCCCCCC)C(OC(=O)CCCCCCCCCCCCCCC)C1OC(=O)CCCCCCCCCCCCCCC` (stereo not given) reads -14.8%; that for `CN(C)C(=S)/N=c1\ss/c(=N\C(=S)N(C)C)n1-c1ccc2c(c1)OCO2`, 1.7%; that for `O=C1C=C(Nc2ccc(Cl)cc2C(=O)c2ccccc2)c2ccccc2C1=O`, -2.9%.
Still for that read-out and setting: the result for `CC[n+]1c(/C=C\N(C(C)=O)c2ccccc2)oc2ccccc21` reads -7.8%; that for `CCN(CC)C(=O)CS(=O)(=O)c1ccc(N)cc1`, 14.7%.
The same measure, in the same setting: the result for `CCC1(COC(NC(=O)c2ccccc2)(C(F)(F)F)C(F)(F)F)COC1` reads 7.05%.
For `NC(=O)CCC(NS(=O)(=O)c1ccc(NC(=O)c2ccccc2)cc1)C(=O)O` (stereo not given), the growth inhibition is -1.95%.
Still for that read-out and setting: the result for `COc1ccc(NC(=O)C2C(=O)N(c3ccc(OC)cc3)C(=O)/C2=N\N)cc1` (stereo not given) reads 3.35%.
Consider `CC(C)NC(=O)c1ccc(CBr)cc1`, for which the growth inhibition is 14.3%.
As to `O=C1CCC(=O)N1c1ccc([I+]c2ccc(N3C(=O)CCC3=O)cc2)cc1`, the growth inhibition was 14.4%.
With `CC1(C)OC2COC(CN(N=O)C(N)=O)C2O1` (stereo not given), the growth inhibition was 5.75%.
On the same count and under the same terms, the result for `N#CCCN(C1=NN(C(=O)CC(=O)Nc2cccc(Cl)c2)C(c2ccccc2)C1)c1ccccc1Cl` (stereo not given) reads -30.9%; that for `CC(c1ccccc1)C(C)(C#N)c1ccccc1` (stereo not given), 40.4%; that for `CCOc1cc2c(cc1O)CC[C@@H]1[C@@H]2CC[C@]2(C)C(N)CC[C@@H]12` (stereo not given in full), -8.8%.
The same measure, in the same setting: the result for `CCCCCCC(C(=O)OCC)(C(=O)OCC)c1ccccc1` reads -6.2%; that for `O=S(=O)(c1ccc(I)cc1)c1ccc(I)cc1`, 3.7%; that for `c1ccc(Cc2[nH]nc(-c3n[nH]c(Cc4ccccc4)c3-c3ccccc3)c2-c2ccccc2)cc1`, 8.4%.
The same measure, in the same setting: the result for `FC1C2=C(SC1(F)F)C1CCC2C1` (stereo not given) reads 12.9%.
Turning to `CCCCCCP(=O)(CCCC)CCCC`, the growth inhibition is -0.2%.
In the case of `CNC(=O)Nc1[nH]c(=O)ncc1Cl`, the growth inhibition was 5.2%.
`Cc1cc(=O)c2c3c(ccc2[nH]1)Oc1ccccc1O3`: the growth inhibition is 13.1%.
Same read-out and setting: the result for `COC(=O)c1cc(C(C)O)nc2ccccc12` (stereo not given) reads 6.35%; that for `CC(OC(C)(C)C)C(NC(=O)OCC1c2ccccc2-c2ccccc21)C(=O)NC(Cc1ccccc1)C(=O)OCc1ccccc1` (stereo not given) (Fmoc-Thr(tBu)-Phe-OBn; configuration not given here), 0.45%; that for `CCOC(=O)c1cnc(=S)n(CCC(C)C)c1N`, 4.95%.
On the same count and under the same terms, the result for `CC(=O)Nc1ccc(N=Nc2c(C)nn(C(=N)N)c2C)cc1` reads 9%; that for `O=C1NC(c2ccco2)N2C(=O)NC(c3ccco3)N12` (stereo not given), 16.7%; that for `COc1cc(-c2c3c(cc4c2OCO4)CC(O)C(C(=O)O)C3)cc(OC)c1OC` (stereo not given), 5.6%.
For the compound `OC(CBr)(c1ccccc1)c1ccccc1`, the growth inhibition is 24.1%.
On the same count and under the same terms, the result for `CC(C)C1N=C(N)N=C(N)N1c1ccc(Cl)c(Cl)c1` (stereo not given) reads 6.6%; that for `CC(=O)/C(=C\I)c1ccccc1`, 85.5% (active).
